In PubChem BioAssay AID1347145 (National Center for Advancing Translational Sciences (NCATS), 2019):
Results filed as inconclusive are left out. Calls come from the whole dose curve; as a rule, active = well fitted inhibition curve with a large enough effect; inconclusive = small, poorly fitted or top-dose-only effect; inactive = no such curve, though single readings can be large or run the other way.

Biological target: N-terminal Xaa-Pro-Lys N-methyltransferase 1 (Homo sapiens) (UniProt Q9BV86)
Assay: qHTS Assay for Inhibitors of N-terminal methyltransferase 1 (NTMT1): MTaseGlo Assay Confirmatory Screen, Round 1
Settings: Recombinant NTMT1, MTase-Glo SAH luminescence; series mostly up to 57.1 µM; activity change, negative = inhibition: at the top concentration
Method in brief: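 Luminescence from MTase-Glo conversion of SAH to ATP measured activity after a 30 min RT reaction with 1 µM SPKRIA substrate, 100 µM SAM and 125 nM enzyme. Normalization used no-enzyme and DMSO controls, followed by Hill fitting.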
Note: 0% is about no effect.

Sequence of N-terminal Xaa-Pro-Lys N-methyltransferase 1 (Homo sapiens) (Q9BV86 whole entry, looked up): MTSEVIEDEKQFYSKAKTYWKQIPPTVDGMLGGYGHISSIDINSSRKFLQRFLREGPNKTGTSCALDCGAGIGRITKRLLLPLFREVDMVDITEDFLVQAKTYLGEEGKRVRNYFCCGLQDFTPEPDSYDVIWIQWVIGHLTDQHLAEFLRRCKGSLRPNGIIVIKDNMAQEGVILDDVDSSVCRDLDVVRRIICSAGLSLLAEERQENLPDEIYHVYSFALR

Activity change, negative = inhibition, inactive:
COc1cc2c(NC3CCN(C)CC3)nc(N3CCCN(C)CC3)nc2cc1OCCCN1CCOCC1 -9.55%
CNc1nc(N2CCN(C)CC2)nc2cc(OC)c(OC)cc12 -0.109%
COc1cc2c(NC3CCN(C)CC3)nc(N3CCCN(C)CC3)nc2cc1OCC1CCNCC1 -20.9%
COc1cc2c(NC3CCN(C)CC3)nc(N3CCCCC3)nc2cc1OCCOCCN1CCCC1 -17.5%
COc1cc2c(NC3CCN(C)CC3)nc(N3CCCN(C)CC3)nc2cc1O 1.05%
Nc1nc(Cl)nc2c1ncn2[C@@H]1O[C@H](COP(=O)(O)OP(=O)(O)OP(=O)(O)O)[C@@H](O)[C@H]1O 78.7%
Nc1nc(=S)c2ncn([C@@H]3O[C@H](CO)[C@@H](O)[C@H]3O)c2[nH]1 -3.46%
Nc1ccc(CCNc2ncnc3c2ncn3C2OC(CO)C(O)C2O)cc1 (stereo unspecified) 13.9%
C=CCNc1nc(NC2CCN(C)CC2)c2cc(OC)c(OC)cc2n1 -15.4%
Nc1ncnc2c1ncn2[C@@H]1O[C@H](COP(=O)(O)OP(=O)(O)OP(=O)(O)O)[C@@H](O)[C@H]1O 2.53%
Nc1ncnc2c1ncn2[C@H]1O[C@H](CO)[C@@H](O)[C@@H]1O -6.56%
COc1cc2nc(N3CCN(C)CC3)nc(NCCN(C)C)c2cc1OC -1.87%
OCC1OC(n2cnc3c(NCc4ccco4)ncnc32)C(O)C1O (stereo unspecified) 146%
CNC(=O)[C@H]1O[C@H](n2cnc3c(NCc4cccc(I)c4)ncnc32)[C@@H](O)[C@@H]1O -4.49%
C[C@@H](Cc1ccccc1)Nc1ncnc2c1ncn2[C@@H]1O[C@H](CO)[C@@H](O)[C@H]1O -8.34%
N#Cc1ccc(COC[C@H]2O[C@@H](n3c(NCc4ccc(Cl)c(Cl)c4)nc4c(N)ncnc43)[C@@H](O)[C@@H]2O)cc1 -5.9%
COc1cc2nc(N3CCN(C(N)=O)CC3)nc(NC3CC3)c2cc1OC -13.1%
Nc1nc(Cl)nc2c1ncn2[C@@H]1O[C@H](CO)[C@H](O)[C@H]1O 3.82%
COc1cc2c(NC3CCN(C)CC3)nc(N3CCCCC3)nc2cc1OCCOCCN(C)C -9.13%
Nc1ncnc2c1ncn2[C@@H]1O[C@H](COP(=O)(O)OP(=O)(O)OP(=O)(O)OP(=O)(O)OC[C@@H]2O[C@H](n3cnc4c(N)ncnc43)[C@@H](O)[C@H]2O)[C@@H](O)[C@H]1O 1000%
CSCC1OC(n2cnc3c(N)ncnc32)C(O)C1O (stereo unspecified) -5.25%
Cc1cc(C)c(CNC(=O)c2cc(-c3ccc(CN4CCOCC4)cc3)cc3c2cnn3C2CCCC2)c(=O)[nH]1 -3.08%
COc1cc2nc(N3CCN(C)CC3)nc(NC(C)C)c2cc1OC 6.72%
COc1cc2c(NC3CCN(C(C)C)CC3)nc(N3CCCN(C(C)C)CC3)nc2cc1OCCOCCN(C)C -16.3%
Nc1nc(Cl)nc2c1ncn2[C@@H]1O[C@H](CO)C(O)[C@H]1O (stereo partly specified) -0.316%
Nc1ncnc2c1ncn2[C@@H]1O[C@H](CO)C(O)[C@H]1O (stereo partly specified) 89.3%
COc1cc2nc(N3CCCN(C)CC3)nc(NC3CCOCC3)c2cc1OC 10.6%
OC[C@@H]1O[C@@H](n2cnc3c(NC4CCCC4)ncnc32)[C@H](O)[C@H]1O 7.9%
COC(=O)c1ccc2c(c1)nc(NC(=O)c1ccccc1)n2CCCc1ccccc1 9.09%
COc1cc2nc(N3CCCN(C)CC3)nc(N3CCN(C)CC3)c2cc1OC 1.01%
Nc1ncnc2c1nc(Br)n2C1OC(CO)C(O)C1O (stereo unspecified) -7.93%
COc1cc2nc(N3CCN(C)CC3)nc(NC3CCCCC3)c2cc1OC -5.59%
Nc1ncnc2c1[nH]c(=S)n2C1OC(CO)C(O)C1O (stereo unspecified) 0.076%
COc1cc2nc(NC3CCN(C)CC3)nc(N3CCCN(C)CC3)c2cc1OC -9.95%
OC[C@H]1O[C@H](n2cnc3c(N[C@H]4CCC[C@@H]4O)ncnc32)[C@H](O)[C@@H]1O 19.1%
Nc1ncnc2c1[nH]c(=O)n2C1OC(CO)C(O)C1O (stereo unspecified) -5.08%
